Among the test systems are HCT-15 colon; HT29 colon; SNB-75 CNS; SNB-19 CNS; U251 CNS; PC-3 prostate; SK-MEL-5 melanoma; UACC-62 melanoma; LOX IMVI melanoma; SK-MEL-28 melanoma; SK-MEL-2 melanoma; EKVX NSCLC; SN12C renal; UO-31 renal; TK-10 renal; ACHN renal; CAKI-1 renal; A498 renal; CCRF-CEM leukemia; MOLT-4 leukemia.
Common to all, as to experiment: NCI-60 one-dose screen, 48 h (100 = growth as untreated, 0 = no growth, -100 = all killed)
Common to all, as to settings: 10 µM unless noted

The structures appear in SMILES notation. “And” between values parts separate entries of the source, which are not always exact repeats. Identical values can stand only once. This is part of a sample that, as a whole, favours compounds with a hit. Of some 83,000 tested, about 20% had one in any assay.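 Results are percent growth after 48 hours of single-concentration exposure. 100 means growth as in untreated cells, lower positive values show inhibition; negative values down to -100 show cell death.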 Unmarked numbers belong to inactive results. The source made the active and inactive calls. How the source made its calls: active means growth percent below 10; inactive means the rest.

In the case of `CN1CCN(C(=O)OCc2nc3c(N4CCOCC4)nc(Cl)nc3n2C)CC1`, the growth in the experiment with HCT-15 colon is -55.4% (active); in the experiment with HT29 colon, -67.7% (active); in the experiment with SNB-75 CNS it was -21.7% (active); in the experiment on SNB-19 CNS it was 57.9%; in the experiment on U251 CNS, -14.1% (active); with PC-3 prostate, -16.9% (active). Also, the growth is -12.8% (active) in the experiment on SK-MEL-5 melanoma; -78% (active) with UACC-62 melanoma; -96.2% (active) in the experiment on LOX IMVI melanoma; -95.5% (active) with SK-MEL-28 melanoma; -57.4% (active) in the experiment on SK-MEL-2 melanoma; -43.6% (active) with EKVX NSCLC. The growth with SN12C renal was -75.1% (active); in the experiment with UO-31 renal it was -100% (active); in the experiment on TK-10 renal, -78% (active); in the experiment on ACHN renal it was -94.5% (active); with CAKI-1 renal it was -75.2% (active); in the experiment on A498 renal, -15.5% (active). Also, the growth in the experiment on CCRF-CEM leukemia was -6.96% (active); in the experiment on MOLT-4 leukemia, -24.8% (active).

With `NC(N)=NC(N)=NCCCc1ccco1`, the growth in the experiment on HCT-15 colon was 106%; in the experiment on HT29 colon it was 94.4%; in the experiment with SNB-75 CNS it was 111%; in the experiment with SNB-19 CNS, 103%; in the experiment with U251 CNS it was 101%; in the experiment with PC-3 prostate, 103%. Further, the growth with SK-MEL-5 melanoma was 101%; in the experiment on UACC-62 melanoma, 113%; with LOX IMVI melanoma, 97.1%; in the experiment with SK-MEL-28 melanoma, 98.8%; in the experiment with SK-MEL-2 melanoma, 96.1%; in the experiment with EKVX NSCLC, 113%. The growth is 108% with SN12C renal; 102% in the experiment with UO-31 renal; 86.2% with TK-10 renal; 107% with ACHN renal; 96.4% in the experiment with CAKI-1 renal; 118% in the experiment with A498 renal. In addition, the growth in the experiment with CCRF-CEM leukemia was 101%; in the experiment on MOLT-4 leukemia it was 93.2%.

Take `COc1cc(/C=C2\C(=O)N(CCCCn3c4ccccc4c(=O)c4ccccc43)c3ccccc32)cc(OC)c1O`: the growth is 36.3% in the experiment on HCT-15 colon; 41.6% with HT29 colon; 51.7% in the experiment with SNB-75 CNS; 62.7% with SNB-19 CNS; 67.5% in the experiment with U251 CNS; 39.9% in the experiment on PC-3 prostate. The growth in the experiment with SK-MEL-5 melanoma is 55.3%; in the experiment with UACC-62 melanoma, 37.5%; in the experiment with LOX IMVI melanoma, 52.8%; in the experiment with SK-MEL-28 melanoma, 68.5%; in the experiment with SK-MEL-2 melanoma, 26.5%; with EKVX NSCLC, 74%. Moreover, the growth in the experiment on SN12C renal is 71.1%; in the experiment on UO-31 renal, 49.5%; with TK-10 renal it was 120%; with ACHN renal, 63.3%; with CAKI-1 renal it was 52%; with A498 renal, 75.5%. Besides, the growth was 15.9% in the experiment with CCRF-CEM leukemia and 29% in the experiment on MOLT-4 leukemia.

`Nc1nc(N)c2c(n1)NC(c1cccc(Nc3ccnc4cc(C(F)(F)F)ccc34)c1)CC(c1ccc(F)cc1)=N2` (stereo not given): the growth is 21.3% in the experiment on HCT-15 colon; 12.5% in the experiment with HT29 colon; 47.1% in the experiment with SNB-75 CNS; 61.3% in the experiment on SNB-19 CNS; 33.6% in the experiment on U251 CNS; 34.4% in the experiment on PC-3 prostate. The growth in the experiment on SK-MEL-5 melanoma was 30.4%; in the experiment on UACC-62 melanoma it was 71.4%; in the experiment with LOX IMVI melanoma, 40.5%; in the experiment on SK-MEL-28 melanoma, 79.2%; in the experiment on SK-MEL-2 melanoma it was 37.3%; in the experiment on EKVX NSCLC it was 47%. Further, the growth with SN12C renal was 59.8%; in the experiment with UO-31 renal, 53.7%; in the experiment on TK-10 renal, 91.8%; in the experiment on ACHN renal, 75.5%; in the experiment with CAKI-1 renal, 47.1%; with A498 renal it was 78.1%. Besides, the growth in the experiment on CCRF-CEM leukemia was 25%; in the experiment with MOLT-4 leukemia it was 2.74% (active).

In the case of `COc1ccc(S(=O)(=O)Nc2cc(Sc3cccc4cccnc34)c(O)c3ccccc23)cc1`, the growth in the experiment with HCT-15 colon is 10.9%; in the experiment on HT29 colon it was -37.8% (active); in the experiment on SNB-75 CNS, 62.5%; in the experiment on SNB-19 CNS, 43%; in the experiment with U251 CNS it was 4.81% (active); in the experiment on PC-3 prostate, 26.3%. The growth with SK-MEL-5 melanoma is -32.7% (active); in the experiment on UACC-62 melanoma it was -28.1% (active); in the experiment with LOX IMVI melanoma it was -55.8% (active); in the experiment with SK-MEL-28 melanoma, -2.3% (active); in the experiment on SK-MEL-2 melanoma it was 5.09% (active); with EKVX NSCLC it was 36.7%. Besides, the growth is 17.2% in the experiment on SN12C renal; 27.4% in the experiment with UO-31 renal; 23.4% in the experiment on TK-10 renal; 7.43% (active) in the experiment with ACHN renal; 20% in the experiment on CAKI-1 renal; 65.2% in the experiment with A498 renal. Also, the growth was 13.4% in the experiment with CCRF-CEM leukemia and -4.51% (active) in the experiment on MOLT-4 leukemia.

For the molecule `O=C1N=c2ccccc2=C1c1sc(=S)n(C2CC(=O)N(c3ccc(Cl)cc3)C2=O)c1O` (stereo not given), the growth in the experiment on HCT-15 colon is 93.7%; in the experiment with HT29 colon it was 114%; in the experiment on SNB-75 CNS it was 86.1%; in the experiment with SNB-19 CNS, 102%; in the experiment with U251 CNS, 104%; in the experiment with PC-3 prostate, 86.6%. Moreover, the growth in the experiment with SK-MEL-5 melanoma was 102%; with UACC-62 melanoma, 95.9%; in the experiment with LOX IMVI melanoma, 89.5%; in the experiment with SK-MEL-28 melanoma, 109%; with SK-MEL-2 melanoma it was 102%; with EKVX NSCLC it was 101%. Besides, the growth in the experiment with SN12C renal was 94.9%; with UO-31 renal, 68.5%; with TK-10 renal, 129%; in the experiment with ACHN renal, 93.9%; in the experiment on CAKI-1 renal, 87.6%; with A498 renal, 114%. For the same molecule, the figures for the growth with CCRF-CEM leukemia and in the experiment with MOLT-4 leukemia were 83.8% and 97.7%, respectively.

For the molecule `O/N=C(/c1ccccc1)c1ccc2c3c(cccc13)CC2`, the growth is 84.7% and 77.3% in the experiment with HCT-15 colon; 97.5% and 86.4% with HT29 colon; 74.8% and 58.4% in the experiment on SNB-75 CNS; 98.5% and 94.1% in the experiment with SNB-19 CNS; 90.1% and 89.3% with U251 CNS; 80% and 77.5% in the experiment with PC-3 prostate. Moreover, the growth is 98.1% and 91.1% with SK-MEL-5 melanoma; 84.6% and 74.7% with UACC-62 melanoma; 89.6% and 89.1% with LOX IMVI melanoma; 92.8% and 87.5% with SK-MEL-28 melanoma; 96.2% and 92.7% in the experiment with SK-MEL-2 melanoma; 79.5% in the experiment on EKVX NSCLC. Moreover, the growth with SN12C renal was 93.1% and 85.7%; with UO-31 renal it was 73.4% and 81.3%; in the experiment on TK-10 renal it was 113% and 89.7%; in the experiment on ACHN renal it was 101% and 94.5%; in the experiment with CAKI-1 renal it was 71.5% and 72.5%; with A498 renal it was 78.3% and 89.2%. For the same molecule, the growth is 75.3% and 82.8% in the experiment with CCRF-CEM leukemia; 74.7% and 72.9% in the experiment with MOLT-4 leukemia.

(Values after PubChem BioAssay (NCI).)
